High-throughput results deposited in PubChem BioAssay by Broad Institute.
In the library only some 3% were active in any assay of this set; here they are far more common.
Statin myotox sup = suppression of simvastatin myotoxicity. C2C12 myotubes + simvastatin, ATP luminescence, 48 h; scaled: DMSO 0, geranylgeraniol control 100. rescue of ATP level, % at 7.49 µM. 330,000 tested, 0.78% active. AID 602340;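 active = mean ATP rescue above about 67%, or every replicate alone reaching that limit, limit read from the data, passing the limit was not always enough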;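 note: myotubes were challenged with 10 µM simvastatin during compound exposure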
esBAF inh = blocks esBAF chromatin remodeling in mouse ES cells | AID 602393 | 350,000 tested, 2% active | Bmi1-luciferase knock-in reporter, 24 h; 100% = twice the neutral-well signal | reporter increase, % at 12.5 µM; in the data active = activation above about 40%;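 note: 0% = median of the plate's neutral control wells and 100% = double that signal; a rise in the Bmi1 reporter signal indicates esBAF inhibition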
Wnt bcat act = activates Wnt/beta-catenin signaling in a reporter cell assay; activator, plate reader; activation, % at 9.35 µM; 300,000 tested, 1.2% active; in the data active = activation above about 30%, passing the limit was not always enough;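 note: 0% = neutral control wells and 100% = positive control wells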
MITF TRPM1 HTS = MITF TRPM1 promoter activation in melanoma cells; SK-MEL-5 TRPM1-promoter luciferase, 24 h; % of positive control, neutral wells = 0; activation, % at 12.5 µM; 300,000 tested, 0.75% active;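 active = mean activation of at least 80% with every replicate also reaching 80%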;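 note: 0% = neutral control wells and 100% = parthenolide positive control wells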
Active calls of the source: *; ? = inconclusive; . = not tested or not shown.

SMILES | Statin myotox sup | esBAF inh | Wnt bcat act | MITF TRPM1 HTS
N/C(=N\OC(=O)c1ccc2c(c1)OCO2)c1cccnc1 | . | . | 62* | 77
CN(C)C(=O)C[C@@H]1C[C@@H]2c3cc(NS(=O)(=O)c4ccc(F)cc4)ccc3O[C@@H]2[C@@H](CO)O1 | -6 | -2 | . | .
C[C@H]1CN([C@@H](C)CO)S(=O)(=O)c2ccc(C3=CCCCC3)cc2O[C@H]1CN(C)C(=O)c1ccccc1 | -39 | 2 | . | .
NC(=O)c1ccccc1N/C=C/C(=O)c1ccc(F)cc1 | -23 | 31 | 54* | 48
C[C@@H]1CN([C@H](C)CO)C(=O)c2cc(NS(=O)(=O)c3cccs3)ccc2O[C@H]1CN(C)Cc1ccc(C(=O)O)cc1 | . | -1 | . | .
CO[C@@H]1CN(C)C(=O)c2ccc(NC(=O)Nc3ccc4c(c3)OCO4)cc2OC[C@@H](C)NC[C@@H]1C | 10 | 87* | . | .
Fc1ccccc1-c1nc(-c2ccc(Cl)cc2)no1 | 0 | 49* | . | 46
COc1ccccc1C(=O)N(C)c1nnc(-c2ccccc2)s1 | -2 | 49* | 40* | 63
Oc1ccc(/C=N/Nc2cccc(Cl)n2)c(O)c1 | 11 | 34 | 18 | 109*
C[C@@H]1CN([C@@H](C)CO)C(=O)c2cc(NC(=O)c3ccncc3)ccc2O[C@@H](C)CCCCO[C@H]1CN(C)Cc1ccc2c(c1)OCO2 | . | -9 | . | .
Cc1cc(C)c2nc(N3CCN(C(=O)c4ccco4)CC3)sc2c1 | 1 | 54* | -21 | 91*
CC(=O)Nc1ccc2c(c1)C(=O)N(C)[C@H]1CC[C@H](CC(=O)Nc3ccccc3Cl)O[C@@H]1CO2 | 17 | 4 | . | .
COc1ccccc1/C=C/C(=O)NC(=S)Nc1ccccn1 | 17 | 31 | 6 | .
COc1ccc(NC(=O)N[C@H]2CC[C@@H](CCn3cc(-c4ccccn4)nn3)O[C@@H]2CO)cc1 | 1 | -1 | . | .
C[C@@H]1CN([C@H](C)CO)C(=O)c2cc(C#CCC3CCCC3)cnc2O[C@H]1CN(C)C(=O)CN(C)C | 20 | 0 | . | .
CC(C)(C)c1ccc(OCc2nc(-c3ccccn3)no2)c(Br)c1 | -20 | 11 | 51* | 52
CCc1ccc(NC(=O)c2ccc3nc(N)sc3c2)cc1 | -53 | 50* | . | ?
CCOC(=O)N1CCN(C(=O)CN(c2ccccc2OC)S(=O)(=O)c2ccc(OC)cc2)CC1 | . | . | -1 | 2
Cc1ccc(NC(=S)NC(=O)C2CC2)c(C)c1 | -24 | 50* | 18 | 30
Cc1ccccc1-c1ccc2c(c1)O[C@@H](CN(C)C(=O)C1CC1)[C@@H](C)CN([C@H](C)CO)S2(=O)=O | -29 | -10 | . | .
O=Cc1cccc(OC(=O)/C=C/c2ccco2)c1 | -11 | 48* | 9 | .
COc1ccc(-c2cnn3c(N)c(S(=O)(=O)C(C)(C)C)cnc23)cc1 | -83 | 18 | 2 | 16
O=C1CCC(C(=O)Nc2ccc(Cl)cc2)N1 (centres undefined) | 9 | -6 | 2 | 25
Cc1ccc2cc3cc(C(=O)N4CCN(Cc5ccccc5)CC4)sc3nc2c1 | -2 | 7 | 3 | -1
Cc1ccn2cc(-c3cccc(NC(=O)c4ccccc4)c3)nc2c1 | . | . | 17 | 105*
SMILES | Statin myotox sup | esBAF inh | Wnt bcat act | MITF TRPM1 HTS
COc1ccc(/C=N/Nc2snc(SC)c2C#N)cc1OC | -47 | 53* | . | ?
O=C(Nc1cccnc1)c1ccc(Br)s1 | -15 | 32 | . | 5
CC(=O)NCC1(O)CCCC(C)C1 (centres undefined) | . | . | 41* | 1
CCCN1C[C@@H](C)[C@@H](OC)CN(C)C(=O)c2ccc(NC(=O)c3cnccn3)cc2OC[C@H]1C | 0 | 0 | . | .
COC(=O)Nc1sc2c(c1C(N)=O)CCC(C)C2 (centres undefined) | . | . | 1 | 6
COc1ccc(S(=O)(=O)Nc2ccc3c(c2)C(=O)N([C@@H](C)CO)C[C@@H](C)[C@H](CN(C)C(=O)c2ccncc2)OCCCC[C@@H](C)O3)cc1 | . | 12 | . | .
Cc1nn(-c2ccc(N3CCCCC3)nn2)c(C)c1CCC(=O)Nc1ccc(F)c(F)c1 | 9 | 55* | 14 | 60
C[C@H]1CCCCO[C@H](CN(C)Cc2ccc(Cl)c(Cl)c2)[C@@H](C)CN([C@@H](C)CO)C(=O)c2cc(NC(=O)NC3CCCCC3)ccc2O1 | -236 | 3 | . | .
N#C[C@@H]1[C@@H](c2ccc(-c3ccc(F)cc3)cc2)[C@H](CO)N1C(=O)Cc1ccccc1 | 75* | -1 | . | .
O=[N+]([O-])c1ccc(Nc2ccc3ccccc3c2)nc1 | -22 | 96* | 0 | 80
CN(C)/C=C/C(=O)c1ccc(-n2cccc2)cc1 | . | . | 54* | 42
